This is one part of a sample in which hits are shown more often than they occur.
Pf Dd2 inh = Plasmodium falciparum Dd2 growth inhibition; P. falciparum Dd2 growth, SYBR Green, 72 h; Potency, µM (highest dose often 28.9 µM), inactives show top-dose activity, negative = inhibition, hits mostly inhibitors; 4.3% of 120,000 active; AID 1347417; active = well fitted inhibition curve with a large enough effect;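 also: plate controls were DMSO vehicle for no effect and reference drug for full effect; nearly all actives have a fitted effect of over 65% in size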
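Infected erythrocytes (Dd2, 0.3% parasitemia, 2.5% hematocrit final) are added to compound in RPMI-1640/Albumax II medium, grown 72 h at 37C in low oxygen, then lysed with saponin/Triton-X containing SYBR Green and read by fluorescence.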
An asterisk follows results filed as active; i = inactive; [ ] = dose if it differs, or a comment. Potency is read from the fitted curve at half-maximal effect.

SMILES | Pf Dd2 inh
CC[C@H]1CN2CC[C@H]1C[C@@H]2CNC(=O)Nc1cccc(C#N)c1 | i
C#CCN(C)C[C@H]1CN2CC[C@H]1C[C@@H]2CNS(=O)(=O)c1ccc(Cl)cc1 | i
CC1=C[C@@H](CN)[C@H](C(C)C)C[C@H]1Cc1nc2ccc(C)cc2[nH]1 | 10µM*
CC(C)NC(=O)[C@@H]1C[C@H](N)CN1S(=O)(=O)c1cccc2nsnc12 | 19.2%
COc1ccccc1CNC(=O)c1ccc2c(c1)N(Cc1ccc(C)cc1)CCS2 | 10µM*
O=C(COc1ccc(F)cc1)Nc1cccc(-c2nnc3n2CCCC3)c1 | 8.91µM*
CCC(CC)C(=O)Nc1ccc([C@@H](O)[C@H]2COCC(=O)N2)cc1 | 8.3%[44.1 µM]
CCCN1CCC2(CC1)Cc1ccccc1CN(C(=O)C(C)C)C2 | -16.3%
CCn1cc(S(=O)(=O)N2CCn3c(nn(CC4CC4)c3=O)C2)cn1 | -7.0%
O=C(NCCc1ccncc1)C1c2ccccc2C(=O)N(C2CCCCC2)C12CCCCC2 (centres undefined) | 10µM*
O=C(CCc1c[nH]c2ccccc12)N1[C@H]2CC[C@@H]1c1cnc(-c3ccccc3)nc1C2 | -19.2%
COc1ccccc1C(=O)N1CCC2(CCCCO2)CC1 | -6.9%
COc1ccc(CN2CCCC3(Cc4ccccc4CNC3=O)C2)c(OC)n1 (centres undefined) | 5.01µM*
CCOc1ccc(Nc2ncnc3onc(-c4ccc(Cl)cc4)c23)cc1 | -20.1%
COc1cc(NC(=O)N2CCCC(Cn3cnc4cccnc43)C2)cc(OC)c1OC (centres undefined) | i
CCc1cnc(N)nc1N1CCN(c2cnccn2)CC1 | -14.0%
O=C1CN(C(=O)c2cnc3ccccn3c2=O)CCN1Cc1ccc(F)cc1 | -10.2%
O=c1n(-c2ccncc2)nc2n1CCN(Cc1ccc(C(F)(F)F)cc1)C2 | 7.94µM*
COC(=O)c1scc(-c2ccc(C)cc2)c1S(=O)(=O)Nc1ccc(N(C)C)cc1 | 10.4%
COc1ccc(C(=O)N2C[C@@H](CO)[C@H](c3nc(C4CC4)no3)C2)cc1 | 17.3%
COc1ccc(CNC[C@H]2COCc3nc4cccnc4n32)cc1 | i
CC(C)C(=O)N1Cc2ccccc2CC2(CCCCN2Cc2cccnc2)C1 (centres undefined) | 12.6µM*
Cn1ncc(N2CCCC(CC(=O)NC3CCCCC3)C2)cc1=O (centres undefined) | 22.7%
CN(Cc1ccccc1)Cc1cn(C[C@H]2CC3CCN2C[C@@H]3C(=O)NCc2ccccc2)nn1 (some centres undefined) | i
Cc1cc(N2CCC(NC(=O)c3ccc4nc[nH]c4c3)C2=O)ccc1F (centres undefined) | -11.9%
SMILES | Pf Dd2 inh
Cc1ccc(CNC(=O)c2noc(-c3ccc4c(c3)OCO4)n2)cc1 | i
CCOC(=O)c1ccc(NC(=O)C2CCCN(c3ncnc4onc(-c5ccc(F)cc5)c34)C2)cc1 (centres undefined) | 8.91µM*
CC(C)NC(=O)CCC[C@@H]1[C@H]2CCCN3CCC[C@@H](CN1Cc1ccccc1)[C@@H]23 | i
O=C(Cc1c[nH]c2ncc(-c3ccccc3)cc12)NCc1cnccn1 | i
CC(C)CCNC(=O)C1CCC(CNS(=O)(=O)c2cccc3nsnc23)CC1 (centres undefined) | 3.16µM*
Cc1cccc(C(=O)N2CCC(C(NC(=O)c3ccccc3Cl)C(=O)NCC(C)C)CC2)c1 (centres undefined) | i
COc1ccc(C(CNC(=O)c2ccc(C)cc2)N2CCOCC2)cc1 (centres undefined) | 17.5%
COc1ccc(OCC(=O)N(Cc2cccs2)c2ccc(OC)cc2)cc1 | -20.1%
O=C1CC2CCN(C(=O)C3CCCC3)CC2CCN1 (centres undefined) | 24.7%[44.1 µM]
CC(=O)Nc1cccc(-c2cnc3n[nH]c(-c4ccc(F)cc4C)c3n2)c1 | -11.7%[44.1 µM]
C=CCCC(CN1CCCC1)Oc1ccc(C(=O)N2CCOCC2)cn1 (centres undefined) | 6.31µM*
CC(C)NC(=O)NC[C@H]1O[C@@H]2C[C@@H](CC(=O)N3CCOCC3)O[C@@H]2[C@@H]1O | 29.9%[44.1 µM]
Cc1cc(C)c(Cn2c(=O)n(Cc3ccccc3)c(=O)c3c(C)c(C)sc32)c(C)c1 | 65.0%
CCCn1cnc(NC(=O)NC2CC(C)(C)NC(C)(C)C2)n1 | 0.2%
CNC(=O)c1cccc(-c2cnc(NC(=O)Cc3ccccc3)c3c2CCO3)c1 | 3.9%[44.1 µM]
COc1ccc(-c2cc(N3CCCN(C(=O)c4ccc(C)s4)CC3)n[nH]2)cc1 | i
O=C(Cc1ccc(F)cc1)Nc1cccc(-c2nnc3n2CCCC3)c1 | 7.08µM*
O=C(CC[C@@H]1CNC(=O)[C@@H]2C[C@H](NC(=O)Nc3ccc(F)cc3F)CN12)NCc1ccc(F)cc1 | -13.1%
